Sampled rows, rich in hits. Any-hit rate of the full collection: about 1.9%.
EP2 modulator = EP2 receptor modulators, cAMP readout, primary screen, cell-based, HTRF cAMP, PGE2 stimulation. Prostaglandin E2 receptor EP2 subtype (Homo sapiens), P43116. induction, % at 25 µM. 260,000 compounds, 0.83% hits. EP2-expressing cells, cAMP HTRF FRET, PGE2 co-stimulation;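 active = compounds whose cAMP rise, as percent of the full-agonist control response, exceeds 60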;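 also: rat C6 glioma line stably carrying human EP2 under a CMV promoter; the protocol text gives 20 µM as final concentration; 100% = response of wells given 1 µM PGE2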
Target sequence (P43116 whole entry, looked up): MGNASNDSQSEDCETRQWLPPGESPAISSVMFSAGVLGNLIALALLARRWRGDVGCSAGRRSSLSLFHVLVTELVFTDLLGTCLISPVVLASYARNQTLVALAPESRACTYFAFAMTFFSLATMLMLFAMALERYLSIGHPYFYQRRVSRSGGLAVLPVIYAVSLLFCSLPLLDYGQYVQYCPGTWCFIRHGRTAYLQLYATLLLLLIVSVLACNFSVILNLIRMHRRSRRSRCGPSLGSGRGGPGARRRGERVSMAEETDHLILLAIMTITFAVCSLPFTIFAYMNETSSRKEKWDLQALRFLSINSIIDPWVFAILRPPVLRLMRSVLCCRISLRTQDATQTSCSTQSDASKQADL
S1P4 agonist = S1P4 receptor agonists, primary screen, cell-based; Sphingosine 1-phosphate receptor 4 (Homo sapiens), O95977; S1P4-expressing cell line, agonist reporter assay; activation, % at 4.98 µM; 220,000 compounds, 0.35% hits; AID 1509, 2009; in the data active = activation above about 11%;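 also: 0% = DMSO vehicle and 100% = reference agonist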
S1P3 antag = S1P3 receptor antagonists, primary screen, cell-based. Sphingosine 1-phosphate receptor 3 (Homo sapiens), Q99500. CHO S1P3 NFAT-BLA reporter, FRET fluorescence, antagonist mode. inhibition, % at 4.98 µM. 170,000 compounds, 0.27% hits. AID 485, 2006;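 active = inhibition above the plate cutoff, the mean inhibition of test wells on that plate plus 3 SD, cut at about 28% in these data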;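 also: cells challenged with S1P at its EC80 of 0.8 µM; blue over green emission ratio from cleaved BLA substrate after 4 h stimulation; 0% = S1P-stimulated wells and 100% = unstimulated DMSO-only wells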
Pf gamet viab = late stage P. falciparum gametocyte viability inhibitors, primary screen, ATP luminescence, HTS. inhibition, % at 10.9 µM. 150,000 compounds, 0.065% hits. AID 743093, 2013. P. falciparum stage V gametocytes, 24 h;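 active = inhibition above the mean plus 3 SD of compounds within the control limits, set per campaign, cut at about 38% in these data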;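 also: 0% = DMSO wells and 100% = medium only without gametocytes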
S1P4 antagonist = S1P4 receptor antagonists, primary screen, cell-based; Sphingosine 1-phosphate receptor 4 (Homo sapiens), O95977; inhibition, % at 4.98 µM; 220,000 compounds, 0.26% hits; S1P4-expressing cells, antagonist mode, reporter read-out; in the data active = inhibition above about 29%;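 also: 0% = wells stimulated with agonist and 100% = vehicle wells without agonist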
EP2 antag = human EP2 receptor antagonists, primary screen, TR-FRET cAMP, C6 glioma cells; Prostaglandin E2 receptor EP2 subtype (Homo sapiens), P43116; C6 glioma cells expressing human EP2; cells stimulated with saturating PGE2; inhibition, % at 25 µM; 260,000 compounds, 0.52% hits;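 active = percent inhibition above 40 after rounding to a whole number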;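 also: rat C6 glioma host cells with rolipram phosphodiesterase inhibitor present; the protocol text gives 20 µM as final concentration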
* = called active by the depositor; / = not tested or not shown.

SMILES	EP2 modulator	S1P4 agonist	S1P3 antag	Pf gamet viab	S1P4 antagonist	EP2 antag
CC(C)CCNC(=O)C(c1ccco1)N(Cc1ccccc1)C(=O)c1snc(C(N)=O)c1N (stereo not drawn)	-3	1	18	/	-19	12
Cc1cccc(-c2nnc3n2N=C(c2ccccc2)CS3)c1	63*	0	/	4	0	5
CCSc1nc2ccccc2c(=O)n1Cc1ccc(F)cc1	65*	0	2	4	-23	7
CC(C)[C@H]1CN(Cc2ccco2)CCN1C(=O)c1n[nH]c(=O)c2ccccc12	-28	/	/	/	/	/
COC(=O)c1sc2ncccc2c1OCc1c(Cl)cccc1Cl	62*	1	/	-5	2	4
CCCNC(=S)N(Cc1cc2c(C)cc(C)cc2[nH]c1=O)C1CCCCC1	61*	/	/	/	/	6
COc1cccc(CN2CCN(CC(N)=O)[C@@H](C)C2)c1	4	/	/	/	/	1
COc1ccc(C2(NC(=O)c3cncnc3)CCCCC2)cc1	12	/	/	/	/	/
CC[C@H](Cn1nc(-c2ccc(F)c(F)c2)ccc1=O)NC(=O)COC	-19	/	/	/	/	/
O=C(NC1CCCC1)c1ccccc1OCc1ccccc1	62*	2	5	/	-7	8
CS(=O)(=O)Nc1ccc(Nc2c3ccccc3nc3ccccc23)cc1	-18	/	/	/	/	64*
CC(=O)N1Cc2ccccc2C(C)CC12CCCC2 (stereo not drawn)	24	1	-2	-1	-11	14
CCCn1nnc(NC(=O)c2ccccc2OC)n1	-10	/	/	/	/	11
COc1ccc(C(NC(=O)C(C)c2ccccc2)c2nccn2C)cc1OC (stereo not drawn)	-17	/	/	/	/	/
CC(C)NC(=S)NC(=O)c1ccc(-c2ccccc2)cc1	-3	0	-3	-9	0	16
Cc1oc(C)c(C(=O)O)c1C(=O)O	-6	0	-5	8	-4	1
O=C(Nc1ccc(N2CCN(C(=O)c3ccc(Cl)cc3)CC2)cc1)c1ccc([N+](=O)[O-])o1	-50	-1	-2	12	14	121*
Nc1ccn([C@H]2O[C@H](COC(=O)C34CC5CC(CC(C5)C3)C4)[C@@H](O)[C@@H]2O)c(=O)n1	2	/	/	/	/	51*
O=C(NC1CCCCCC1)C1CCN(C(=O)c2ccc(Cl)cc2Cl)CC1	-42	/	/	/	/	13
OC(CN1CCN(c2ccc(F)cc2)CC1)c1ccc2c(c1)OCCCO2 (stereo not drawn)	-19	/	/	/	/	9
N#C/C(=C\c1ccc(N2CCOCC2)c([N+](=O)[O-])c1)c1nc2ccccc2[nH]1	-22	2	3	-8	-10	30
CC(=O)c1c(C)[nH]c(C(=O)Nc2nc(-c3ccc(Cl)cc3)cs2)c1C	-52	1	-6	/	6	41*
CC(C)C(=O)c1cn(CC(=O)N2CCc3ccccc32)c2ccccc12	-9	/	/	/	/	9
COc1ccc(N2CCN(C(=O)C3CCCN(S(=O)(=O)c4cccc5cccnc45)C3)CC2)cc1 (stereo not drawn)	0	-2	-1	/	-6	5
Cc1cc2cc(C(=O)NCC3CCCN(C(C)C)C3)ccc2o1 (stereo not drawn)	-22	/	/	/	/	6
SMILES	EP2 modulator	S1P4 agonist	S1P3 antag	Pf gamet viab	S1P4 antagonist	EP2 antag
COc1ccc(NC(=O)N(C2CCCCC2)C(C)c2cccnc2)c(OC)c1 (stereo not drawn)	-22	2	-43	/	-2	15
CC(=O)c1sc(C(=O)O)c(-c2ccco2)c1-c1ccco1	-36	-2	6	-10	14	43*
Cc1ccc(S(=O)(=O)NCc2ccccn2)c(C)c1	-17	/	/	/	/	4
CCCC(c1nnnn1C(C)(C)C)N1CCN(c2cccc(C)c2C)CC1 (stereo not drawn)	10	/	/	/	/	10
Cc1ccc(S(=O)(=O)N(C)c2ccccc2)cc1	12	0	/	/	-2	9
c1ccc(-n2c3ccccc3c3ccccc32)cc1	64*	0	-2	17	-13	13
O=C(/C(=C/O)N=Nc1cccc(C(F)(F)F)c1)c1ccccc1	62*	1	-7	12	-13	5
CC(=O)Nc1cc(OC(C)=O)c2nonc2c1OC(C)=O	/	-3	54*	/	109*	21
COc1cc(/C=c2\sc3n(c2=O)CCCN=3)ccc1O	-21	-2	/	/	-6	11
C=C(C)Cn1c(NCCN(C)C)nc2c1c(=O)[nH]c(=O)n2C	3	/	/	/	/	13
CCN(Cc1ccccc1)C(c1ccc(C)cc1)c1nnnn1C(C)(C)C (stereo not drawn)	61*	1	/	/	-4	10
CCCC(c1cc(C(C)(C)C)c(O)cc1C)c1cc(C(C)(C)C)c(O)cc1C	26	/	/	/	/	64*
c1ccc2cc3c(cc2c1)C[N+]1(CCCC1)C3	19	/	/	/	/	15
O=C(CSCc1ccc(Cl)cc1)Nc1ccccc1O	-18	0	-15	-12	-22	15
CCc1ccc(-c2cc(C(=O)Nn3cnnc3)c3ccccc3n2)cc1	17	0	/	39*	3	14
CCc1ccc2[nH]c(=O)c(C(c3nnnn3C(C)(C)C)N3CCN(c4ccccc4F)CC3)cc2c1 (stereo not drawn)	74*	/	/	/	/	11
O=C(O)CCCN1C(=O)/C(=C/C=C/c2ccco2)SC1=S	74*	-1	-14	-27	-6	11
O=C(NCc1ccco1)C(c1ccco1)N(Cc1cccs1)C(=O)Cn1nnc2ccccc21 (stereo not drawn)	28	-1	/	-4	15	17
COC(=O)C1=CN(C(C)C)C=C(C(=O)OC)C1c1cccc(OC)c1	14	7	6	/	-7	/
COc1cc(-c2nn3c(C4CCCCC4)nnc3s2)cc(OC)c1OC	-1	2	/	/	-4	3
O=C(c1ccc(COc2ccccc2Br)o1)N1N=C(C(F)F)CC1(O)C(F)F (stereo not drawn)	-52	0	4	49*	-5	5
Cc1cccc(Cl)c1NC[C@H](O)CN1CCN(C)CC1	13	/	/	/	/	47*
Fc1ccc(C(c2nnnn2C2CCCCC2)N2CCCCCC2)cc1 (stereo not drawn)	13	/	/	/	/	6
O=C(NC(=S)Nc1ccc(S(=O)(=O)Nc2nccs2)cc1)c1ccccc1	-101	0	-18	/	-7	8
CC(C)=Cc1oc2ccc([N+](=O)[O-])cc2c1N1CCOCC1	64*	1	-12	-24	-4	5
O=C(Nc1ccccc1N1CCCCC1)c1ncoc1-c1ccc(F)cc1	63*	1	-2	17	-2	9
CCOc1ccc(OCC)c(-c2c(=O)n(OCc3ccccc3Br)c3ccccc3[n+]2[O-])c1	64*	-1	/	22	-14	5
NC(=O)CN1CCC(c2ccccc2F)CC1	5	/	/	/	/	4
O=C(Cn1sc2ccccc2c1=O)NC12CC3CC(CC(C3)C1)C2	-50	0	/	/	15	132*

Assay outcomes (PubChem)
